“And” between values parts separate entries of the source, which are not always exact repeats. Equal values may be shown once. Records with an inconclusive call do not appear. The source made the active and inactive calls. Unless noted, the call rests on the fitted dose curve; in most records, active means well fitted curve in the direction sought with a large enough effect in the repeat runs; inconclusive means weak or mixed curves; inactive means no such curve, though single readings can be large; an effect the other way counts as inactive or inconclusive.
How the values were obtained:
[1] = A CellTox Green Cytotoxicity Assay to monitor cytotoxicity in HEK293 cells - 32 hour (AID 1224881); further: nearly all actives have a fitted effect of over 40% in size; further: potency means the concentration at half of the fitted maximal effect
Method in brief: (§1)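 Tox21 screen in HEK293: membrane-impermeant cyanine dye fluoresces on binding dead-cell DNA; compound pinned 5 h post-seeding, plates held at 37 C, signal read repeatedly through 40 h.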

[2] = A CellTox Green Cytotoxicity Assay to monitor cytotoxicity in HepG2 cells - 0 hour (AID 1224882); further: nearly all actives have a fitted effect of over 35% in size
Method in brief: (§2)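 Measurements at 0, 8, 16, 24, 32 and 40 h of treatment captured CellTox Green fluorescence in HepG2 cells that had been co-plated with reagent and preincubated 5 h at 37 C/5% CO2.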

[3] = A CellTox Green Cytotoxicity Assay to monitor cytotoxicity in HepG2 cells - 32 hour (AID 1224883); further: nearly all actives have a fitted effect of over 50% in size; further: potency means the concentration at half of the fitted maximal effect
Method in brief: as §2

[4] = qHTS RealTime-Glo MT Cell Viability Assay in HepG2 cells - 16 hour (AID 1224885); further: nearly all actives have a fitted effect of over 50% in size
Method in brief: (§3)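 Tox21 10K library screened in qHTS format on HepG2 cells carrying RealTime-Glo reagents. Compounds were added after a 5 h preincubation, and the luminescent signal from continuous culture was measured repeatedly during 40 h treatment.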

[5] = qHTS RealTime-Glo MT Cell Viability Assay in HEK293 cells - 24 hour (AID 1224886); further: nearly all actives have a fitted effect of over 50% in size; further: potency means the concentration at half of the fitted maximal effect; on activity change, negative = cytotoxicity: top concentration of the series differs between compounds
Method in brief: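 Luminescence generated by NanoLuc from substrate produced by living HEK293 cells served as the viability signal. Each value reflects the reading at its stated time point during continuous 40 h compound exposure at 37 C.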

[6] = qHTS RealTime-Glo MT Cell Viability Assay in HEK293 cells - 8 hour (AID 1224887); further: nearly all actives have a fitted effect of over 50% in size; further: potency means the concentration at half of the fitted maximal effect; on activity change, negative = cytotoxicity: top concentration of the series differs between compounds
Method in brief: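 HEK293 + NanoLuc + prosubstrate, 600 cells/well; 5 h, 37 C/5% CO2; compound 23 nL in DMSO by pintool; 37 C; luminescence read at 0, 8, 16, 24, 32 and 40 h time points.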

[7] = A CellTox Green Cytotoxicity Assay to monitor cytotoxicity in HEK293 cells - 16 hour (AID 1224888); further: nearly all actives have a fitted effect of over 35% in size
Method in brief: as §1

[8] = qHTS RealTime-Glo MT Cell Viability Assay in HepG2 cells - 0 hour (AID 1224889); further: nearly all actives have a fitted effect of over 50% in size
Method in brief: as §3

[9] = A CellTox Green Cytotoxicity Assay to monitor cytotoxicity in HepG2 cells - 8 hour (AID 1224890); further: nearly all actives have a fitted effect of over 45% in size
Method in brief: as §2

[10] = qHTS assay to identify small molecule antagonists of the estrogen receptor alpha (ER-alpha) signaling pathway using the BG1 cell line in the presence of 0.1 nM 17-beta-estradiol - cell viability counter screen (AID 1259241); further: nearly all actives have a fitted effect of over 40% in size
Method in brief: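 Live-cell protease activity (CellTiter-Fluor fluorescence, 30 min) was read in the same wells after VM7Luc4E2 cells had been exposed to compounds with 0.1 nM 17beta-estradiol for 22 hr at 37C.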

[11] = qHTS assay to identify small molecule antagonists of the androgen receptor (AR) signaling pathway using the MDA cell line in the presence of 0.5 nM R1881 - cell viability counter screen (AID 1259242); further: nearly all actives have a fitted effect of over 45% in size
Method in brief: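 Concentration-response screen of compounds for toxicity in MDA-kb2 reporter cells: 16 hr at 37C with 0.5 nM R1881, endpoint live-cell protease fluorescence measured in the reporter wells.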

[12] = molecular target: Estrogen receptor (Homo sapiens) (UniProt P03372); experiment: qHTS assay to identify small molecule antagonists of the estrogen receptor alpha (ER-alpha) signaling pathway using the BG1 cell line in the presence of 0.1 nM 17-beta-estradiol (AID 1259244); further: nearly all actives have a fitted effect of over 50% in size; further: potency means the concentration at half of the fitted maximal effect
Method in brief: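 Compounds were tested against 0.1 nM (final) 17beta-estradiol in VM7Luc4E2 cells, which express full-length ER-alpha and an ERE-luciferase reporter; luminescence was recorded following 22 h exposure.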

[13] = qHTS assay to identify small molecule HDAC inhibitors (AID 1259364);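 further: wild-type HCT-116 cells with endogenous class I/II HDAC activity; top concentration of the series differs between compounds; nearly all actives have a fitted effect of over 45% in size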
Method in brief: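 Screening used wild-type human colon HCT-116 cells incubated overnight, dosed with compounds for 2 hours, and assayed with a homogeneous luminogenic HDAC I/II reagent for 30 minutes at room temperature.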

[14] = qHTS assay to identify small molecule HDAC inhibitors - cell viability counter screen (AID 1259365)
Method in brief: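 HCT-116 (wild type), 1,500 cells/well, overnight 37C/5% CO2; compound in DMSO 2hr; CellTiter-Glo 30min RT; luminescence read.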

[15] = qHTS assay to identify small molecule agonists of the sonic hedgehog signaling (Shh) pathway (AID 1259368; calls by dose curve;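 further: NIH/3T3-derived 3T3Gli1-Luc cells carrying a stable Gli1-driven firefly luciferase reporter; series mostly up to about 92 µM; nearly all actives have a fitted effect of over 15% in size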)
Method in brief: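 Hedgehog pathway agonism scored by increased firefly luciferase luminescence in 3T3Gli1-Luc cells treated 24 hr at 37 C; detection used a 30 min room-temperature reagent incubation.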

[16] = A CellTox Green Cytotoxicity Assay to monitor cytotoxicity in HEK293 cells - 8 hour (AID 1224884); further: nearly all actives have a fitted effect of over 35% in size
Method in brief: as §1

[17] = molecular target: Androgen receptor (Homo sapiens) (UniProt P10275); experiment: qHTS assay to identify small molecule antagonists of the androgen receptor (AR) signaling pathway using the MDA cell line in the presence of 0.5 nM R1881 (AID 1259243); further: nearly all actives have a fitted effect of over 50% in size; further: potency means the concentration at half of the fitted maximal effect
Method in brief: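 With R1881 held at 0.5 nM (final), compound effects on MMTV-luciferase expression in MDA-kb2 cells were scored by luminescence after a 16 hr, 37C incubation.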

[18] = qHTS assay to identify small molecule phospholipidosis (PLD) inducers (AID 1259344; active means well fitted curve in the direction sought with a large enough effect; an effect the other way counts as inactive or inconclusive; further: potency means the concentration at half of the fitted maximal effect)
Method in brief: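 Accumulated phospholipid, stained red by LipidTOX during 24 h compound treatment of HepG2 cells at 37 C, is quantified from images as pit number and intensity, normalised per cell using Hoechst-stained nuclei.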

[19] = qHTS assay to identify small molecule antagonists of the sonic hedgehog signaling (Shh) pathway - cell viability counter screen (AID 1259367); further: nearly all actives have a fitted effect of over 55% in size; further: potency means the concentration at half of the fitted maximal effect
Method in brief: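 CellTiter-Fluor signal in conditioned medium-stimulated 3T3 Gli1-Luc cells, 23 hr compound exposure, 37C.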

[20] = qHTS assay to identify small molecule agonists of the sonic hedgehog signaling (Shh) pathway - cell viability counter screen (AID 1259366); further: nearly all actives have a fitted effect of over 50% in size; further: potency means the concentration at half of the fitted maximal effect
Method in brief: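 CellTiter-Fluor fluorescence read-out, 1 hr at 37C, added after 23hr compound exposure. Cells: 3T3 Gli1-Luc, an NIH/3T3 clone with stably integrated Gli1-Luc reporter, plated 4hr before compound.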
On the % scale 0 is the no-effect control and ±100 the full control effect.

Chain of Estrogen receptor (Homo sapiens) (P03372 whole entry, looked up): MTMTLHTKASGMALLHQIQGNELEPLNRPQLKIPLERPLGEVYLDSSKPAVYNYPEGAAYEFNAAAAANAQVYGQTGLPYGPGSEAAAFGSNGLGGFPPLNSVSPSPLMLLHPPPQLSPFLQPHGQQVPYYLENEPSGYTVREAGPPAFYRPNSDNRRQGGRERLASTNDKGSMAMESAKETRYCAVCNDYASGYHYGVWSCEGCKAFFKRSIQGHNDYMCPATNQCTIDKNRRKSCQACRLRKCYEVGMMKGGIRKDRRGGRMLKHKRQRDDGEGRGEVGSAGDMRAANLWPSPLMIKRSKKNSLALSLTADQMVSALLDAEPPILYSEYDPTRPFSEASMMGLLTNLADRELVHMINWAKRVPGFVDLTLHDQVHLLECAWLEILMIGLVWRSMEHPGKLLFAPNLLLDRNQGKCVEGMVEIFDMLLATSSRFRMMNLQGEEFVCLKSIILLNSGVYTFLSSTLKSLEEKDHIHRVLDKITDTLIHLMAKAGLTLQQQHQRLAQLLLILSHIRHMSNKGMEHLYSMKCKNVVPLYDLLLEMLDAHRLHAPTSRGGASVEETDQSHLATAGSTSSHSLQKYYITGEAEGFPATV
Chain of Androgen receptor (Homo sapiens) (P10275 whole entry, looked up): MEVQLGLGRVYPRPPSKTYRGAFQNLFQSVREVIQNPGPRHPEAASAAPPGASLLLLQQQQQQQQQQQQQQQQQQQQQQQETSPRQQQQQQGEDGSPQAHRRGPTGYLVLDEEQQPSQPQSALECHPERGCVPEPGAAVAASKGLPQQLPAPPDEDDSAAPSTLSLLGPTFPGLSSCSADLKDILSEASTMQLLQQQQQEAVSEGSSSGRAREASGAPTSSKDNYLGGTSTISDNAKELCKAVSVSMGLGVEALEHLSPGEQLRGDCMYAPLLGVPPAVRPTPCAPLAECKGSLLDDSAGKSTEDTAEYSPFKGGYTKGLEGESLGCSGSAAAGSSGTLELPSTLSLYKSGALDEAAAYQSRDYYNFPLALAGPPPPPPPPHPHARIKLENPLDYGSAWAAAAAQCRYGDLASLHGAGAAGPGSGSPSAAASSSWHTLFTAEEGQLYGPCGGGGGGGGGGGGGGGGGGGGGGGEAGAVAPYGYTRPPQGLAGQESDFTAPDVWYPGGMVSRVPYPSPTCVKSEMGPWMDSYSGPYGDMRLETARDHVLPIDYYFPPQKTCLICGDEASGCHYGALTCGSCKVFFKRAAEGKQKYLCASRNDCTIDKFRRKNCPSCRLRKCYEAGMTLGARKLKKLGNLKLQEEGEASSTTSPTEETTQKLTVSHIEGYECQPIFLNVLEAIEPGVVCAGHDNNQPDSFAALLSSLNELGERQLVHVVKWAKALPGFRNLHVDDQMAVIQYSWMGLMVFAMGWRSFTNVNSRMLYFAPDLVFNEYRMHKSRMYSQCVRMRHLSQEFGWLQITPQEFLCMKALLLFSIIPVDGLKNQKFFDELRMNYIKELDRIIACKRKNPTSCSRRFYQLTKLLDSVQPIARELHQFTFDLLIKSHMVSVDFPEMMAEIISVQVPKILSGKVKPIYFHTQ

OCCN1CCN(CCCN2c3ccccc3C=Cc3ccccc32)CC1
inactive: Potency [1] | Potency [2] | Potency [3] | Potency [4] | Potency [5] | Potency [6] | Potency [7] | Potency [8] | Potency [9] | Potency [10] | Potency [11] | Potency [12] | Potency [13] | Potency [14] | outcome [15]

OC(CN1CCC(Cc2ccc(F)cc2)CC1)c1ccc(Cl)cc1 (stereo not given)
inactive: Potency [2] | Potency [16] | Potency [8] | Potency [10] | Potency [18] | Potency [13] | Potency [14] | Potency [19] | outcome [15]
active: Potency [1] 21.3 µM | Potency [3] 23.9 µM | Potency [5] 9.52 µM | Potency [6] 16.9 µM | Potency [17] 29.8 µM

C=CC(=O)OCCOCCOCCOCCOC(=O)C=C
active: Potency [1] 54.4 µM | Potency [3] 39.1 µM and 13.7 µM | Potency [5] 34.8 µM and 30.6 µM | Potency [12] 54.8 µM | Potency [19] 19.4 µM and 27.1 µM
inactive: Potency [2] | Potency [16] | Potency [7] | Potency [8] | Potency [9] | Potency [13] | Potency [14] | outcome [15]

O=C(O)c1ccc(S(=O)(=O)O)cc1C(=O)O
inactive: Potency [1] | Potency [2] | Potency [3] | Potency [16] | Potency [4] | Potency [7] | Potency [9] | Potency [10] | Potency [11] | Potency [12] | Potency [13] | Potency [14] | Potency [20] | Potency [19]

O=C1[C@H]2CCCC[C@H]2C(=O)N1CCCCN1CCN(c2nsc3ccccc23)CC1
active: Potency [18] 14.1 µM | Potency [20] 15 µM
inactive: Potency [1] | Potency [2] | Potency [3] | Potency [16] | Potency [4] | Potency [7] | Potency [9] | Potency [12] | Potency [13] | outcome [15]

O=C(OCCCCCCOC(=O)c1ccccc1)c1ccccc1
inactive: Potency [1] | Potency [2] | Potency [3] | Potency [16] | Potency [4] | Potency [7] | Potency [8] | Potency [9] | Potency [10] | Potency [11] | Potency [12] | Potency [13] | Potency [14] | Potency [20] | outcome [15]

Brc1c2ccccc2c(Br)c2ccccc12
inactive: cytotoxicity increase [1] -2.57% [at 6.97 µM] | cytotoxicity [2] 5.32% [at 6.97 µM] | cytotoxicity increase [3] 2.42% [at 6.97 µM] | activity change, negative = cytotoxic [4] -0.25% [at 6.97 µM] | activity change, negative = cytotoxicity [5] 1.98% [at 6.97 µM] | activity change, negative = cytotoxicity [6] -3.92% [at 6.97 µM] | activity change [7] -0.0109% [at 6.97 µM, active compounds read high] | activity change, negative = cytotoxicity [8] 2.26% [at 6.97 µM] | cytotoxicity increase [9] 2.74% [at 6.97 µM] | activity change, negative = cytotoxicity [10] 3.89% [at 8.39 µM] | viability change, negative = cytotoxic [11] 2.88% [at 8.39 µM] | activity change, negative = inhibition [12] 0.899% [at 8.39 µM] | activity change, negative = inhibition [13] 3.07% [at 8.39 µM] | activity change, negative = cytotoxicity [14] 1.69% [at 8.39 µM] | viability change, negative = cytotoxic [19] -7.11% [at 8.39 µM] | activity change [15] -0.511% [at 8.39 µM]

COc1cc2nc(Cl)nc(N)c2cc1OC
inactive: Potency [1] | Potency [2] | Potency [3] | Potency [16] | Potency [4] | Potency [7] | Potency [8] | Potency [9] | Potency [10] | Potency [11] | Potency [17] | Potency [12] | Potency [13] | Potency [14] | Potency [19] | outcome [15]

Reference: PubChem BioAssay (Tox21)
